Results reported in the OligoGym collection.

Target: TNPO2
Assay: pooled miR-30 sensor sort-seq; sequence = guide strand
Conditions: shRNA
Note: reference of the scale not given here.

Row | Sequence | sensor-assay potency score (higher = more potent)
1 | TTTGAGCAGCTGCAGGACCTGC | -1.11
2 | TTGTCTTCGTCCTTGAGCTCAT | 0.165
3 | TGAGTCTTTGAGCAGCTGCAGG | -1.5
4 | TTGACACCGATCATCATGCAGA | -0.349
5 | TTTGAGTTTATCCTGCACGATG | -1.1
6 | TTGAAGAACTGCAGGAACTTGG | -0.371
7 | AATCTTATAAAACATGTCCCGA | -0.983
8 | TCATCTTCTGACTTGAGTCTGG | 0.0435
9 | AATGTTGTTGAGACACTCCTGT | 0.856
10 | TTTTCCAGCAGTGTCTTGGGTG | -0.0437

Target: TOMM40L
Assay: as above
Conditions: shRNA

Row | Sequence | sensor-assay potency score (higher = more potent)
11 | TACATCTTTGCATAGACGGTGC | 0.000587
12 | TTATACCATAGAACACATCCAC | -0.126
13 | TCTGATAGTCTGTCATACCAGA | -0.753
14 | TAGTCTGTCATACCAGAGCATG | -1.7
15 | TAGACGGTGCAGCTCATCGAAG | -1.14
16 | TTTCTCTAATGTTCAGACCTGG | -0.359
17 | TATACCATAGAACACATCCACC | -1.17
18 | TACCAAATCCAGCACATCCAGG | -1.16
19 | TGTGGTAGTAACTTGCATGGGC | 1.17
20 | TAAGAGGTAAAGAAGCTCCTTC | 0.51
21 | TTTGGAACCTCTGATAGTCTGT | 0.397
22 | TTACTATCCACCAAGCCTCTAA | -0.326

Target: TOP1MT
Assay: as above
Conditions: shRNA

Row | Sequence | sensor-assay potency score (higher = more potent)
23 | TTCTTCTCCAGGACACTCCTGG | 0.134
24 | TTTTGCTGTAGATCTTCTCCAC | 0.12
25 | TGTAGGATAAGATCTTAGCTGC | 0.167
26 | TCATTGAAGAAGTTCTTCCGGA | 0.332
27 | TTGTTGTGTATTCATGATCTAA | -0.885
28 | TTGTTCTCCTCCTTGTCCGTGG | -0.327
29 | TTGTAGGTCCGGAACACCTTGG | -0.571
30 | TTGTCCACAAAGTATCTGTGGA | 0.0397
31 | TTCTGAACGCTCTCGGTCCAAG | -1.34
32 | TTTTTCTTGGTGACCATCTAAA | -1.15
33 | TATTCATGATCTAACATCCTCC | 0.13
34 | TTTGCCTGGATCTTCGTCTGGA | 0.141

Target: TP53I13
Assay: as above
Conditions: shRNA

Row | Sequence | sensor-assay potency score (higher = more potent)
35 | TAGCCATACAAGCATAGGCCAG | -1.71
36 | TTTCACAGTAGATCCATGCCTT | 0.393
37 | TCGGAAGTTTCTGTGCAGCCGT | -0.684
38 | TCGTGTGTAGGTCACTCTTGGT | -1.06
39 | TGAGCCTCTGTCCTGGAGCTGG | -1.27
